According to PMC5540273 (PLoS ONE, 2017):

How the values were obtained:
Conditions in all cases: concentration: 1 μM, replicates: in singlicate; n = 1
[1] = test system: ROCK1
[2] = test system: ROCK2
[3] = test system: ROS1
[4] = test system: RPS6KA4(Kin.Dom.1-N-terminal)
[5] = test system: RPS6KA4(Kin.Dom.2-C-terminal)
[6] = test system: RPS6KA5(Kin.Dom.1-N-terminal)
[7] = test system: RPS6KA5(Kin.Dom.2-C-terminal)
[8] = test system: T1, RSK1(Kin.Dom.1-N-terminal)
T1 construct: gene RPS6KA1

[9] = test system: T2, RSK1(Kin.Dom.2-C-terminal)
T2 construct: gene RPS6KA1

[10] = test system: T3, RSK2(Kin.Dom.1-N-terminal)
T3 construct: gene RPS6KA3

[11] = test system: T4, RSK2(Kin.Dom.2-C-terminal)
T4 construct: gene RPS6KA3

[12] = test system: T5, RSK3(Kin.Dom.1-N-terminal)
T5 construct: gene RPS6KA2

[13] = test system: T6, RSK3(Kin.Dom.2-C-terminal)
T6 construct: gene RPS6KA2

[14] = test system: T7, RSK4(Kin.Dom.1-N-terminal)
T7 construct: gene RPS6KA6

[15] = test system: T8, RSK4(Kin.Dom.2-C-terminal)
T8 construct: gene RPS6KA6

[16] = test system: S6K1
[17] = test system: SBK1
[18] = test system: SGK2
[19] = test system: SGK3
[20] = test system: SGK
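Further: KINOMEscan kinase panel screen.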

| Compound | %Inh [1] | %Inh [2] | %Inh [3] | %Inh [4] | %Inh [5] | %Inh [6] | %Inh [7] | %Inh [8] | %Inh [9] | %Inh [10] | %Inh [11] | %Inh [12] | %Inh [13] | %Inh [14] | %Inh [15] | %Inh [16] | %Inh [17] | %Inh [18] | %Inh [19] | %Inh [20] |
| --- | --- | --- | --- | --- | --- | --- | --- | --- | --- | --- | --- | --- | --- | --- | --- | --- | --- | --- | --- | --- |
| COc1ccc2nc(-c3cccc(C)n3)nc(Nc3ccncc3)c2c1 [GSK204919] | 13% | 5% | 4% | 12% | 0% | 25% | 0% | 2% | 7% | 0% | 19% | 19% | 0% | 0% | 26% | 1% | 21% | 0% | 0% | 0% |
| COc1ccccc1CNC(=O)c1cc(C(=O)c2ccccc2C)c[nH]1 [GSK364507] | 12% | 10% | 0% | 5% | 0% | 5% | 21% | 25% | 0% | 4% | 0% | 4% | 0% | 0% | 0% | 11% | 16% | 1% | 0% | 0% |
| COc1cc2nccc(Nc3ccc(NC(=O)c4ccc(C)cc4)c(O)c3)c2cc1OC.Cl [GW440132] | 0% | 4% | 47% | 11% | 0% | 18% | 0% | 9% | 0% | 7% | 4% | 4% | 0% | 0% | 0% | 0% | 10% | 5% | 0% | 0% |
| O=S(=O)(c1ccc(-c2ccnc3[nH]ccc23)cc1)N1CCCC1 [GSK846226] | 81% | 82% | 12% | 5% | 56% | 8% | 76% | 8% | 54% | 18% | 0% | 0% | 38% | 0% | 35% | 5% | 4% | 0% | 0% | 0% |
| Nc1ncnc2[nH]c(-c3ccccc3)nc12 [AH5015] | 11% | 14% | 0% | 15% | 0% | 5% | 0% | 15% | 0% | 15% | 6% | 0% | 0% | 9% | 34% | 22% | 78% | 5% | 18% | 21% |
| Cc1cc(N2Cc3ccccc3C2)nc(Nc2ccc(S(=O)(=O)N3CCOCC3)cc2)n1.Cl [GSK1669917] | 0% | 0% | 18% | 5% | 0% | 0% | 0% | 0% | 17% | 0% | 0% | 0% | 7% | 0% | 1% | 2% | 16% | 0% | 9% | 0% |
| Fc1cc(Cl)ccc1Nc1ccnc2cc(I)ccc12 [GW551191] | 2% | 17% | 0% | 10% | 0% | 13% | 0% | 8% | 50% | 11% | 32% | 0% | 0% | 0% | 87% | 4% | 19% | 4% | 0% | 8% |
| COC(=O)c1c(-c2ccccc2)c2cc(C(=O)O)ccc2c(=O)n1Cc1ccccc1 | 10% | 0% | 0% | 0% | 6% | 11% | 0% | 0% | 18% | 0% | 0% | 0% | 0% | 0% | 5% | 0% | 0% | 25% | 5% | 23% |
| COc1cc2ncnc(Nc3ccc4nc(-c5ccccc5)[nH]c4c3)c2cc1OC.Cl [GW282450] | 18% | 30% | 47% | 6% | 0% | 11% | 3% | 0% | 0% | 0% | 27% | 15% | 0% | 1% | 0% | 16% | 20% | 0% | 0% | 0% |
